Source: PubChem BioAssay
Sampled rows, rich in hits. Any-hit rate of the full collection: about 2.3%.
MBD2 inh – blocks human MBD2 binding to methylated DNA. inhibition, % at 4.4 µM. hit rate 0.31% among 370,000. Q9UBB5. TR-FRET, MBD2 binding to methylated oligonucleotide. AID 686964; in the data active means inhibition above about 13%
LEDGF integ inh – blocks HIV-1 LEDGF/p75-dependent DNA integration; inhibition, % at 3.7 µM; hit rate 0.64% among 370,000; TR-FRET IN-LEDGF/p75 DNA integration, Eu/Cy5;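 active means inhibition above the screen-wide mean plus 3 SD, cut at about 13% in these data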;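 further: signal is the Cy5 over europium emission ratio at 671 and 618 nm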
PLCg1 inh – PLC-gamma1 (human) inhibition, primary screen; P19174; purified PLC-gamma1, fluorogenic substrate, fluorescence; inhibition, % at 12.2 µM; hit rate 0.84% among 370,000
Target sequence (P19174 whole entry, looked up): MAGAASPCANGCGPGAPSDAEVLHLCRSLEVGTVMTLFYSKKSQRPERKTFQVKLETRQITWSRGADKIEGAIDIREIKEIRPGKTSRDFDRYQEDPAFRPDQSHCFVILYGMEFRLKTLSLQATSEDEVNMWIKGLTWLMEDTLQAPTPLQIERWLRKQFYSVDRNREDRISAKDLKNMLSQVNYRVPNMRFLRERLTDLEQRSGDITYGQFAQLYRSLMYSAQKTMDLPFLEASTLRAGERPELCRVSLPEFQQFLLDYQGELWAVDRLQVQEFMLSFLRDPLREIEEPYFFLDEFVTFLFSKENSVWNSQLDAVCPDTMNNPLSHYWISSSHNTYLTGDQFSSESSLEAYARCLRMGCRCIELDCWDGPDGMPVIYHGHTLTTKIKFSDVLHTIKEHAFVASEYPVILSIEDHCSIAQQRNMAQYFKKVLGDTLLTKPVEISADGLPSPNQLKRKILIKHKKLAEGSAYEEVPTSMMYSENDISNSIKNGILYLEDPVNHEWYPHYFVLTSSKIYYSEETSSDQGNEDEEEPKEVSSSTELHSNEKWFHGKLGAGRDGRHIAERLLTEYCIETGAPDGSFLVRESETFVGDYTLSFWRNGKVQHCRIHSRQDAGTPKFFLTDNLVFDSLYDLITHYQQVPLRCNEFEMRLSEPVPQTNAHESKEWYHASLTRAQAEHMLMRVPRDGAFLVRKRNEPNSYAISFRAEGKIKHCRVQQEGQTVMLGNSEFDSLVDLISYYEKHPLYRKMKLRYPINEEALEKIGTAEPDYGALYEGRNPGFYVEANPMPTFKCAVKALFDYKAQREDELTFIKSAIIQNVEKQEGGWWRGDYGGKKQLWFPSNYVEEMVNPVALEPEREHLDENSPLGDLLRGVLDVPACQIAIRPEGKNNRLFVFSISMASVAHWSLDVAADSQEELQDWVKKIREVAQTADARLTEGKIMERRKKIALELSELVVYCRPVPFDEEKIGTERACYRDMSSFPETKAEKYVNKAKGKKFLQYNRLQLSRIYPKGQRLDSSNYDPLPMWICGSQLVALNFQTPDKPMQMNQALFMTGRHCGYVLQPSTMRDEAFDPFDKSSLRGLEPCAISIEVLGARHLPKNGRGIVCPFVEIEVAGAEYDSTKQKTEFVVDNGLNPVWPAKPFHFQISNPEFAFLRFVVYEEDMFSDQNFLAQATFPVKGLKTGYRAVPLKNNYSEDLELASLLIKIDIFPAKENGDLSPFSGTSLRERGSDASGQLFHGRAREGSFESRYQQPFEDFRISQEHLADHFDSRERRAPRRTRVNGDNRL
PLCb3 inh – blocks human PLC-beta3 enzyme activity; Purified PLC-beta3, fluorogenic substrate, fluorescence; AID 720704; inhibition, % at 12.2 µM; Q01970; hit rate 0.18% among 370,000; in the data active means inhibition above about 11%
UHRF1 binding – UHRF1 methyl-DNA binding inhibition. Q96T88. UHRF1 binding to methylated oligo, TR-FRET. inhibition, % at 4.4 µM. hit rate 0.75% among 370,000; in the data active means inhibition above about 21%;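 further: UHRF1 SRA domain binding a hemimethylated CpG hairpin DNA probe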
PLCg1 ctr – counter-screen for PLC-beta3 inhibitors: inhibitors of human PLC-gamma1 | inhibition, % at 12.3 µM | purified PLC-gamma1, fluorogenic substrate, fluorescence | shares compounds with PLCg1 inh | hit rate 3.1% among 3,300
PLCbeta3 conf – human PLC-beta3 inhibition, confirmation; shares compounds with PLCg1 inh; inhibition, % at 12.3 µM; AID 743261; hit rate 1% among 3,300; purified PLC-beta3, fluorogenic substrate fluorescence; in the data active means inhibition above about 11%
Each line names hits and unclear results; the compound was inactive in the other large screens (follow-up assays come after a bar, where shown). Unless noted, no stated cut-off is given here; in the data, active means inhibition above about 9.5%; inactive means the rest.

COC(=O)[C@]12C[C@H](CC(=O)NCCc3ccccc3OC)C(=O)N(Cc3ccco3)C1=C[C@H](C(C)(C)C)O[C@@H]2C	none
Cc1ccc(S(=O)(=O)CCC(=O)OCC(=O)c2ccc(F)cc2)cc1	none
Oc1cccc(/C=N/Nc2ccc(Cl)nn2)c1	none
C[C@H](O)[C@@H]1CN2CCc3ccc(N4CCOCC4)cc3[C@@H]2C[C@@H]1N(C)C(=O)c1ccco1	none
Cc1ccc(C(C)C)c(OCC(O)CN2CC(C)OC(C)C2)c1 (configuration not stated)	PLCg1 inh 14.8 | PLCg1 ctr inactive | PLCbeta3 conf inactive
Cc1ccc2cc(CCNC(=O)c3cccc([N+](=O)[O-])c3)c(=O)[nH]c2c1C	PLCg1 inh 10 | PLCg1 ctr inactive | PLCbeta3 conf inactive
COc1ccc(NC(=O)N2CCC(c3nc4ccc(Cl)cc4[nH]3)CC2)cc1OC	none
Cc1ccc(-c2cc(C(=O)NN=Cc3cccc(Oc4ccccc4)c3)[nH]n2)cc1C	none
Cc1cc(C)n(CCOc2nonc2N)n1	PLCg1 inh 11, PLCb3 inh 12 | PLCg1 ctr inactive | PLCbeta3 conf inactive
CC(C)Cn1cnc2c(Sc3c([N+](=O)[O-])ncn3C)nc(N)nc21	PLCg1 inh 22, PLCb3 inh 12 | PLCg1 ctr inactive | PLCbeta3 conf inactive
Cc1cc2ccccc2c(=O)[nH]1	none
O=C(COCc1ccccc1)N1CC[C@H]2[C@H](CCCN2Cc2cc(F)cc(F)c2)C1	none
CN1CCN(c2ccc(NC(=O)c3ccc(Br)o3)cc2)CC1	none
Cc1cc(NC(=O)c2ccc(NS(=O)(=O)c3ccc(F)cc3)cc2)no1	none
Cc1ccc(-c2cc(-c3nnc(SCC(=O)N4CCOCC4)n3N)[nH]n2)cc1	none
O=C(CCNc1cc(Cl)cc(Cl)c1)c1cccs1	PLCg1 inh 13 | PLCg1 ctr 11 | PLCbeta3 conf inactive
COc1ccc(OC)c(-c2csc(NC(=O)COC(=O)C3(C)CC3(Cl)Cl)n2)c1 (configuration not stated)	PLCg1 inh 16 | PLCg1 ctr inactive | PLCbeta3 conf inactive
O=C(CS(=O)c1ccc(F)cc1)Nc1ccccc1Cl (configuration not stated)	PLCg1 inh 10.0 | PLCg1 ctr inactive | PLCbeta3 conf inactive
Cc1ccc(NC(=S)NC2CC3CCC(C2)N3Cc2ccco2)cc1C (configuration not stated)	PLCg1 inh 13 | PLCg1 ctr inactive | PLCbeta3 conf inactive
O=C(OC12CCCN(C1)/C(=C/c1cccnc1)C2)C1CCCCC1 (configuration not stated)	none
O=C(N[C@@H]1C[C@@H]2O[C@@H](CO)CC[C@@H]2O[C@@H]1CCc1ccc(-c2ccccc2)cc1)c1cnccn1	none
CCOC(=O)[C@@]12CCCC3=C1N(CCC3)C(=O)[C@H]2CC(=O)NCc1ccc(C)o1	none
CCC(C)c1ccccc1NS(=O)(=O)c1cnn(CC)c1 (configuration not stated)	PLCg1 inh 9.8 | PLCg1 ctr inactive | PLCbeta3 conf inactive
CCC(=O)Nc1nnc(C)s1	PLCg1 inh 10 | PLCg1 ctr inactive | PLCbeta3 conf inactive
COc1ccc(NC(=O)C2CC(=O)OC2c2ccccc2)cc1 (configuration not stated)	PLCg1 inh 10.2 | PLCg1 ctr inactive | PLCbeta3 conf inactive
COc1ccc(N(C(C)C(=O)N/N=C/c2ccc(OC(C)C)cc2)S(C)(=O)=O)cc1 (configuration not stated)	none
COc1cc(C(=O)Nc2ccc(Br)cc2C(=O)c2cc(OC)c(OC)c(OC)c2)cc(OC)c1OC	PLCg1 inh 15 | PLCg1 ctr inactive | PLCbeta3 conf inactive
O=C(c1cccc(S(=O)(=O)N2CCCCC2)c1)N1CCc2ccccc21	PLCg1 inh 15 | PLCg1 ctr inactive | PLCbeta3 conf inactive
COC(=O)C[C@H]1CC[C@@H]2[C@@H](COc3ccc(NC(=O)c4ccno4)cc3C(=O)N2C)O1	none
O=C(CSc1nc2sc3c(c2c(=O)n1-c1ccc(Cl)cc1)CCC3)Nc1ccc(C(=O)O)cc1	none
O=C1CC(SCCO)C(=O)N1c1ccc(Oc2ccccc2)cc1 (configuration not stated)	PLCg1 inh 15 | PLCg1 ctr inactive | PLCbeta3 conf inactive
CCN(C(=O)CSc1nc2c(cnn2-c2ccccc2)c(=O)[nH]1)C1CCS(=O)(=O)C1 (configuration not stated)	PLCg1 inh 9.7 | PLCg1 ctr inactive | PLCbeta3 conf inactive
CSc1nnc(-c2cc(C)on2)n1-c1ccccc1	PLCg1 inh 11 | PLCg1 ctr inactive | PLCbeta3 conf inactive
CN1CCN(Cc2c(O)ccc3occ(C(=O)c4ccccc4)c23)CC1	none
CCCCCc1ccc(NC(=O)OCCCN2CCC3(CCC(c4ccccc4)CC3)C2=O)cc1 (configuration not stated)	none
CCn1c(SCC(=O)NN=Cc2ccc(C(=O)O)cc2)nc2ccccc21	none
CSc1nnc(-c2nnc(SC)n2-c2ccccc2)n1-c1ccccc1	none
O=c1[nH][nH]c2c1C(c1ccc(F)cc1)OC(CCc1ccccc1)C2 (configuration not stated)	none
Cc1cccc(OCC(=O)N(C)CCc2ccccn2)c1	PLCb3 inh 11 | PLCg1 ctr inactive | PLCbeta3 conf inactive
CC(COc1ccc(C#N)c(F)c1)CN1CCC(C(O)(c2ccccc2)c2ccccc2)CC1 (configuration not stated)	none
CCC(Cc1ccccc1)NC(=O)C1CCN(S(=O)(=O)c2ccc3c(c2)CC(C)N3C(C)=O)CC1 (configuration not stated)	PLCg1 inh 12 | PLCg1 ctr inactive | PLCbeta3 conf inactive
COc1ccc(CNC(=O)C2(c3ccc(Cl)cc3)CC2)cc1	PLCg1 inh 14.0 | PLCg1 ctr inactive | PLCbeta3 conf inactive
COc1ccccc1N1CCN(C(c2ccc(Cl)cc2)c2nnnn2C(C)(C)C)CC1 (configuration not stated)	PLCg1 inh 12.8 | PLCg1 ctr inactive | PLCbeta3 conf inactive
Cc1cc(C)cc(N(CCC#N)C(=O)CSc2nc3ccccc3c(=O)[nH]2)c1	PLCg1 inh 9.8 | PLCg1 ctr inactive | PLCbeta3 conf inactive
C(=NOCc1ccccc1)c1ccncc1	PLCg1 inh 10 | PLCg1 ctr inactive | PLCbeta3 conf inactive
O=C(Cc1ccccc1)Nc1ccc(N2CCOCC2)cc1	none
